Compound activity deposited in PubChem by National Center for Advancing Translational Sciences (NCATS).
D2 ag-1: agonists of human D2 dopamine receptor. HEK293 T-REx D2 cells, calcium flux agonist mode. P14416. actives 0.53% (n = 340,000). activation, % at 2 µM;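 active = activation over 3 SD above normal in the single-dose calcium agonist read, cut at about 30% in these data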; also: 0% is about no effect
Target sequence (P14416 whole entry, looked up): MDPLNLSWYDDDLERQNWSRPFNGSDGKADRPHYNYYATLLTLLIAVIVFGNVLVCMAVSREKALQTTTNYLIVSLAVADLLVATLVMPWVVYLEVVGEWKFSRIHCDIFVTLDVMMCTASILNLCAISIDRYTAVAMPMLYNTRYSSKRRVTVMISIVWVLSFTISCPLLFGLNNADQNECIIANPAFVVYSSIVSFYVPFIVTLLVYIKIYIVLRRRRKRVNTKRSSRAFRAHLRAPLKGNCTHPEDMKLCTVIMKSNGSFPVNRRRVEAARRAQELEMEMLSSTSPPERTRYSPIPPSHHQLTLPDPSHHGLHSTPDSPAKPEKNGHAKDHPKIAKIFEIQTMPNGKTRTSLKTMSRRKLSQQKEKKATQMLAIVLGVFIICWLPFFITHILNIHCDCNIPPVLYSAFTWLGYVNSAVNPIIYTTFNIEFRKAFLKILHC
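Agonism scored from kinetic calcium signal (1 read/sec, 180 s) following compound pin transfer, after a 10 s baseline. Cells: HEK293 Trex line expressing inducible D2 receptor coupled to calcium, dye-loaded after overnight culture at 30 C.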
D2 PAM-1: human D2 receptor positive allosteric modulation | DiscoveRx D2 beta-arrestin cells, luminescence, 90 min; 100% = 57 uM dopamine signal | P14416 | potentiation, % (test concentration not listed) | AID 624464 | actives 0.23% (n = 360,000); in the data active = potentiation above about 50%; inconclusive = mostly about 30% to 49%
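PathHunter beta-arrestin assay in DiscoveRx D2 cells. Compounds were added with an EC20 of dopamine (50 nM final) for 90 min at 37 deg C. Luminescence was read 1 h after detection reagent, with 57 uM dopamine as the EC100 control.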
D2 antag: D2 dopamine receptor (human) antagonism; AID 485344; P14416; HEK293 TREx D2 cells, calcium flux, dopamine EC80; inhibition, % at 10 µM; actives 2% (n = 340,000); in the data active = inhibition above about 30%; inactive = below that, where a call was filed; also: 0% is about no effect
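Inhibition of EC80 dopamine-driven calcium flux, recorded kinetically, defines activity here; cells are a tetracycline-induced HEK293 T-REx line expressing force-coupled D2.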
D2 ag-2: agonists of human D2 dopamine receptor (beta-arrestin); P14416; DiscoveRx PathHunter D2 beta-arrestin, luminescence, 90 min; 100% = 57 uM dopamine signal; activation, % (concentration not given with the values); actives 0.084% (n = 360,000); in the data active = activation above about 40%; inconclusive = between about 15% and that limit
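DiscoveRx PathHunter D2 beta-arrestin cells (2,100/well) attached overnight, then compound-stimulated 90 min at 37 C in HBSS/10 mM HEPES/0.1% Tween-20 buffer; beta-galactosidase complementation read by luminescence after 1 h at ambient temperature. Dopamine 57 uM final (EC100) as control.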
D2 PAM-2: positive allosteric modulators of human D2 dopamine receptor; potentiation, % at 10 µM; AID 485347; P14416; HEK293 T-REx D2, calcium flux, EC20 dopamine potentiation; actives 0.34% (n = 340,000);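 active = potentiation over 3 SD above the plate norm, cut at about 30% in these data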; also: 0% is about no effect
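Calcium flux readout, no-wash dye, 1 read/s. Inducible HEK293 Trex D2 line, overnight 30 C. Compound alone 180 s (agonist flags), then EC20 dopamine, another 180 s to score potentiation.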
An asterisk follows results filed as active; ? = inconclusive; / = no result shown. Shown are actives, neighbours in structure and some others; about 2.4% of the full set was active somewhere.

SMILES	D2 ag-1	D2 PAM-1	D2 antag	D2 ag-2	D2 PAM-2
Nc1c(Cl)ncnc1NCc1ccccc1	/	-2	56*	4	/
CCN(CC)C(=O)C1CCN(C(=O)c2cnn(-c3ccccc3)c2-n2cccc2)CC1	0	/	/	/	-1
Cc1ccc(Cl)cc1N1CCN(Cc2nnc(-c3ccc4c(c3)OCO4)o2)CC1	0	/	/	/	-13
Cc1ccc(N2CC(C(=O)Nc3ccc4c(c3)OCO4)CC2=O)cc1C (configuration not stated)	-2	-5	0	-2	31*
COc1ccc(CN2CCN(CCCc3ccccc3)CC2)c(OC)c1	0	/	-11	/	-18
CCOC(=O)c1c(NC(=O)CSc2cn(CCNC(=O)c3ccccc3F)c3ccccc23)sc2c1CCC2	0	/	/	/	11
CC(=O)N1CCN(c2ccc([N+](=O)[O-])cc2)CC1	0	-6	-4	-1	4
COc1cccc(NC(=O)CCc2nc3c(C)nn(-c4ccc(C)cc4)c3n(C)c2=O)c1	1	/	/	/	0
CCOC(=O)c1ccccc1Nc1cc(C)nc2nc(-c3ccco3)nn12	-1	/	/	/	-8
CCOc1ccc(NC(=O)CSc2ncc(-c3ccc(F)cc3)n2Cc2ccco2)cc1	0	-10	12	-2	21
COc1ccccc1N1CCN(C2CCN(C3CCC(c4ccccc4)CC3)CC2)CC1 (configuration not stated)	-1	/	45*	/	-26
CC(C)(C)c1ccc(C(=O)CSc2n[nH]c(=O)[nH]c2=O)cc1	0	-1	31*	-3	-8
Cc1ccc(/C(N)=N/OC(=O)c2ccco2)cc1	1	56*	-2	4	-7
COc1ccc(S(=O)(=O)NCC(c2ccco2)S(=O)(=O)c2ccc(C)cc2)cc1C (configuration not stated)	1	/	/	/	-2
COc1ccc(C2/C(=C(/O)c3ccc(S(=O)(=O)N4CCOCC4)cc3)C(=O)C(=O)N2CCN2CCOCC2)cc1 (configuration not stated)	1	-9	40*	-2	-8
N#Cc1ccccc1OCCCN1CCC(Cc2ccccc2)CC1	0	-7	85*	0	-27
Cc1ccc(S(=O)(=O)Cc2ccc(C(=O)N3CCN(Cc4ccccc4)CC3)o2)cc1	-1	/	-9	/	51*
CCOC(=O)C(CC)Sc1c(CC)cnc2c1c(=O)n(C)c(=O)n2C (configuration not stated)	1	/	/	/	0
C=CCn1c(SCc2cc(=O)n3cc(C)ccc3n2)nnc1-c1ccc(F)cc1	-1	1	10	3	1
N#Cc1ccsc1NC(=O)CN1CCN(c2ccc(O)cc2)CC1	4	?	14	12	13
CCC(Cc1ccccc1)NC(=O)CN(C)S(=O)(=O)c1ccc2c(c1)c(=O)n(C)c(=O)n2C (configuration not stated)	0	-7	23	-1	52*
CC(C)NC(=O)CN1C(=O)C(C)(C)Oc2ccc(C(=O)NC3CCCCC3)cc21	0	-17	32*	-5	-24
COc1ccc(C(=O)NCCn2cc(SCC(=O)Nc3ccc4c(c3)OCCO4)c3ccccc32)cc1OC	1	/	/	/	6
CCN(CC)c1ccc(/C=C(\C#N)c2nc(-c3cccs3)c(NC(C)=O)s2)cc1	33*	/	6	/	-3
Nc1nc(NCc2ccco2)nc(N2CCCC2)c1[N+](=O)[O-]	2	1	7	1	2
SMILES	D2 ag-1	D2 PAM-1	D2 antag	D2 ag-2	D2 PAM-2
CCCn1nnnc1NCc1ccc(SC)cc1	-1	-1	37*	-1	6
Cc1ccnn1CC(=O)N/N=C/c1c[nH]c2ccccc12	0	-2	-18	-2	-1
Cc1nc2ccc(S(=O)(=O)CCC(=O)Nc3ccc(C(C)C)cc3)cc2s1	0	/	/	/	-10
COc1ccc(C)cc1NC1(c2ccccc2)C(=O)c2ccccc2C1=O	/	/	/	/	-1
Clc1ccccc1OCc1nnc(-c2ccccc2Br)o1	-1	-17	36*	-2	-2
CCc1nnc(NC(=O)CN2CCN(c3nc(-c4ccccc4)cs3)CC2)s1	0	1	32*	3	-1
Cc1ccc(C(=O)NCC(C)(C)O)cc1	0	-2	38*	-2	19
